Data taken from the supplement of paper PMC11732987, “Enantioselective OTUD7B fragment discovery through chemoproteomics screening and high-throughput optimisation” (Communications Chemistry, 2025).

Key:
Test in all cases: log2 ratio of Biotin-Ahx-Ub-VS probe labelling (fragment/DMSO); higher = less target engagement (more negative = stronger competition), active = hit call of the paper (q ≤ 0.05, log2 ratio ≤ -1)
Details in all cases: compound concentration: 200 uM; treatment time: 3 h
USP34 = USP34 (UniProt Q70CQ2)
Summary of the method: (§1)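 HEK293T lysate in Tris/CHAPS/IGEPAL buffer with protease inhibitors (495 µg per sample) was given fragment at 200 µM or vehicle for 3 h, in triplicate. It then received Biotin-Ahx-Ub-VS at 0.5 µM final for 1 h. Labelled DUBs were NeutrAvidin-enriched, digested with LysC and trypsin, and run by diaPASEF LC-MS/MS. Values are average log2 fragment/vehicle ratios by unpaired t-test on global-median-normalised Spectronaut quantities of proteins with ≥2 unique peptides.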

USP36 = target: T1, USP36 (UniProt Q9P275)
T1 sequence (whole entry): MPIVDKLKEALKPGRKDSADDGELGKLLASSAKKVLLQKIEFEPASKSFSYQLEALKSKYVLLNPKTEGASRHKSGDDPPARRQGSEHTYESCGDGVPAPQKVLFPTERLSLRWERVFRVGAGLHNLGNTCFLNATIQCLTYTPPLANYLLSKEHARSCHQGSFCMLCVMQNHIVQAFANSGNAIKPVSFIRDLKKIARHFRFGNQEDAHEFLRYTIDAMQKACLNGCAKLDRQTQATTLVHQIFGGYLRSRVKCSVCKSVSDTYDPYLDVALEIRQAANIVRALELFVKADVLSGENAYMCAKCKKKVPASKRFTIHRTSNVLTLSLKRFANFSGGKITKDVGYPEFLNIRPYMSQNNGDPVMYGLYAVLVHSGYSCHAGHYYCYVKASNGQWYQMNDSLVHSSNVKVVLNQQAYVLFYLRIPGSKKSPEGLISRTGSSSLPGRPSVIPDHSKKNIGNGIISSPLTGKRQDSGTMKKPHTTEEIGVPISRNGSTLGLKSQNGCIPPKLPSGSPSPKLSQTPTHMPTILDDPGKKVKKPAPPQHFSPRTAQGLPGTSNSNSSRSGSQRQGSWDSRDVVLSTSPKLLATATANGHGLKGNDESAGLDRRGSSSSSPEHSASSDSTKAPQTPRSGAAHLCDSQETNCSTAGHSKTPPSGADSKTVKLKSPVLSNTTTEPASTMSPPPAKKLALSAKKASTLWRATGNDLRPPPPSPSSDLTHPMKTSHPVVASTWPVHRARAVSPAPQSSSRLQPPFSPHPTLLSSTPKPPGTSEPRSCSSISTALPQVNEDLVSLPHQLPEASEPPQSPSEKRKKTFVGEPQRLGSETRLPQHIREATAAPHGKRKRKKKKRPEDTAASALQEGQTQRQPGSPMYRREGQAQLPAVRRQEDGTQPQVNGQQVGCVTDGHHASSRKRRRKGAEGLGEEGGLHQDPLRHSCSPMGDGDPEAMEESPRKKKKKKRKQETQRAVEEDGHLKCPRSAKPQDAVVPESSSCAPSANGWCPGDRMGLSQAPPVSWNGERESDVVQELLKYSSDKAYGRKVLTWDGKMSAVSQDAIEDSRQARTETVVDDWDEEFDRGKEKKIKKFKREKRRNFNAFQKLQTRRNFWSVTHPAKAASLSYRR
Summary of the method: as §1

USP38 = target: T2, USP38 (UniProt Q8NB14)
T2 sequence (whole entry): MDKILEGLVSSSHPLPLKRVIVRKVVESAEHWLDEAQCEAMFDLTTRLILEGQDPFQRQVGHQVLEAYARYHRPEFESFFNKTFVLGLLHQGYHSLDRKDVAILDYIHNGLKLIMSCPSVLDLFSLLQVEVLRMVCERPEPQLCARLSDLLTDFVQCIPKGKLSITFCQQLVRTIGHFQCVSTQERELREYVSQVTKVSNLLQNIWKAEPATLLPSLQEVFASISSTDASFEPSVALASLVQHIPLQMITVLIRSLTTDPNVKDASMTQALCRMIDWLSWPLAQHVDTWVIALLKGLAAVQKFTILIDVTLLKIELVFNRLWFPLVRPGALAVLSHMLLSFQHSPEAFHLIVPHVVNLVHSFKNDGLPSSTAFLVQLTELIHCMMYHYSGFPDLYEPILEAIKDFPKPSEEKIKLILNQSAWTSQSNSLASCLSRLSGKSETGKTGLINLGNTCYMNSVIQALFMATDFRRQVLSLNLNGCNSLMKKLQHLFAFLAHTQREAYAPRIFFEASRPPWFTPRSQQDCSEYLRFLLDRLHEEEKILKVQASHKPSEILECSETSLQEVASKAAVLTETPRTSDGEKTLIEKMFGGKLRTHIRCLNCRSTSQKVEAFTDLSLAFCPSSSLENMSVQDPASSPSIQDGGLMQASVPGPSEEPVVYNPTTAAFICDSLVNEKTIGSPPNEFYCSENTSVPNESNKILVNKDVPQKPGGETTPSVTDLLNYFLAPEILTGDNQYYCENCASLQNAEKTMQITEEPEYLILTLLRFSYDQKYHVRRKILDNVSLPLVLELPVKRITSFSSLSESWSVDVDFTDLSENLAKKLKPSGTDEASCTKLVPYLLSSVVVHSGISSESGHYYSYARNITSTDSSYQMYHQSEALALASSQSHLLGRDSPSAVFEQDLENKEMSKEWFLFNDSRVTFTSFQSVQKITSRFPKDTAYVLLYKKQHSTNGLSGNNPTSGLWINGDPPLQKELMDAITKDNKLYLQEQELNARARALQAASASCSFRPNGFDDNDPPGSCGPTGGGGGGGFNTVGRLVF
Summary of the method: as §1

USP39 = target: T3, USP39 (UniProt Q53GS9)
T3 sequence (whole entry): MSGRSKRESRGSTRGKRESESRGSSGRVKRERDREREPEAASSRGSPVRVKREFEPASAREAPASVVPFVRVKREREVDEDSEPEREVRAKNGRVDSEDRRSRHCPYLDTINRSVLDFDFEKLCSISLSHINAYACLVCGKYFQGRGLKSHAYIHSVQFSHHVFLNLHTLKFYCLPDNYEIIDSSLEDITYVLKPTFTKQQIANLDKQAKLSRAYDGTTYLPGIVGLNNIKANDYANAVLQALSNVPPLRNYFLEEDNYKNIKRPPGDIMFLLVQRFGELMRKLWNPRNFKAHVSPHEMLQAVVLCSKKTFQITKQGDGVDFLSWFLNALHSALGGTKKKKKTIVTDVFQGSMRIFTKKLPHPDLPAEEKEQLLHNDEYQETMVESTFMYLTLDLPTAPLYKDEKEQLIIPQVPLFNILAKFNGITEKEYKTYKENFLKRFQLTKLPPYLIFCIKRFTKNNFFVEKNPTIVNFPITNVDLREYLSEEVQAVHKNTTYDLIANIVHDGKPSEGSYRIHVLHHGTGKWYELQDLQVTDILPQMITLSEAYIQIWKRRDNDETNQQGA
Summary of the method: as §1

USP4 = target: T4, USP4 (UniProt Q13107)
T4 sequence (whole entry): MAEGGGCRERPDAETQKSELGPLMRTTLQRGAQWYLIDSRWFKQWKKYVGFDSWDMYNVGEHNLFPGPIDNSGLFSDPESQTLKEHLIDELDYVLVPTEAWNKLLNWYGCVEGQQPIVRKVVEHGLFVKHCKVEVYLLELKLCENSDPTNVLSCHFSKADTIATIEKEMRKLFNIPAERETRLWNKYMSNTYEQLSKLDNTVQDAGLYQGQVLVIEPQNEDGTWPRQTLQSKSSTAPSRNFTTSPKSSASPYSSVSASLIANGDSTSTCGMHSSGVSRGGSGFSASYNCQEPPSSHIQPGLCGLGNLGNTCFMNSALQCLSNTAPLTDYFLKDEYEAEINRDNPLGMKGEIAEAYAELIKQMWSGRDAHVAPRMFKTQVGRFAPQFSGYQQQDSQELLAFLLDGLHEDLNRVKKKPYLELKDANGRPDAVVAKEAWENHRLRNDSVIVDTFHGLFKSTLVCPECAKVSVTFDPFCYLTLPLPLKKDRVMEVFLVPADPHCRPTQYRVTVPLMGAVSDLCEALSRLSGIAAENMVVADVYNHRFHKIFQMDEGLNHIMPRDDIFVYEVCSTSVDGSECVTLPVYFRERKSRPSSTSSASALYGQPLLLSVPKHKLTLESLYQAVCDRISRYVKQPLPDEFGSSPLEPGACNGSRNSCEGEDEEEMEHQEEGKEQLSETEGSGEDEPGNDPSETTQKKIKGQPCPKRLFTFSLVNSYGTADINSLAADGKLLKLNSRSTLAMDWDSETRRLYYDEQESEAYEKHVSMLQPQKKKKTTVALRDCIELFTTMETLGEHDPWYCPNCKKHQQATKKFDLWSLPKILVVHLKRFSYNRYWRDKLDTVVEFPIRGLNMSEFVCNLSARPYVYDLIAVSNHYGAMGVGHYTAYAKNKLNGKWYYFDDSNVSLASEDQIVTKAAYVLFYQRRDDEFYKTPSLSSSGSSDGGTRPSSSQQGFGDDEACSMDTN
Summary of the method: as §1

Measured: log2 ratio of Biotin-Ahx-Ub-VS probe labelling

Chain of USP34 (Q70CQ2 whole entry, the tested form may be a part): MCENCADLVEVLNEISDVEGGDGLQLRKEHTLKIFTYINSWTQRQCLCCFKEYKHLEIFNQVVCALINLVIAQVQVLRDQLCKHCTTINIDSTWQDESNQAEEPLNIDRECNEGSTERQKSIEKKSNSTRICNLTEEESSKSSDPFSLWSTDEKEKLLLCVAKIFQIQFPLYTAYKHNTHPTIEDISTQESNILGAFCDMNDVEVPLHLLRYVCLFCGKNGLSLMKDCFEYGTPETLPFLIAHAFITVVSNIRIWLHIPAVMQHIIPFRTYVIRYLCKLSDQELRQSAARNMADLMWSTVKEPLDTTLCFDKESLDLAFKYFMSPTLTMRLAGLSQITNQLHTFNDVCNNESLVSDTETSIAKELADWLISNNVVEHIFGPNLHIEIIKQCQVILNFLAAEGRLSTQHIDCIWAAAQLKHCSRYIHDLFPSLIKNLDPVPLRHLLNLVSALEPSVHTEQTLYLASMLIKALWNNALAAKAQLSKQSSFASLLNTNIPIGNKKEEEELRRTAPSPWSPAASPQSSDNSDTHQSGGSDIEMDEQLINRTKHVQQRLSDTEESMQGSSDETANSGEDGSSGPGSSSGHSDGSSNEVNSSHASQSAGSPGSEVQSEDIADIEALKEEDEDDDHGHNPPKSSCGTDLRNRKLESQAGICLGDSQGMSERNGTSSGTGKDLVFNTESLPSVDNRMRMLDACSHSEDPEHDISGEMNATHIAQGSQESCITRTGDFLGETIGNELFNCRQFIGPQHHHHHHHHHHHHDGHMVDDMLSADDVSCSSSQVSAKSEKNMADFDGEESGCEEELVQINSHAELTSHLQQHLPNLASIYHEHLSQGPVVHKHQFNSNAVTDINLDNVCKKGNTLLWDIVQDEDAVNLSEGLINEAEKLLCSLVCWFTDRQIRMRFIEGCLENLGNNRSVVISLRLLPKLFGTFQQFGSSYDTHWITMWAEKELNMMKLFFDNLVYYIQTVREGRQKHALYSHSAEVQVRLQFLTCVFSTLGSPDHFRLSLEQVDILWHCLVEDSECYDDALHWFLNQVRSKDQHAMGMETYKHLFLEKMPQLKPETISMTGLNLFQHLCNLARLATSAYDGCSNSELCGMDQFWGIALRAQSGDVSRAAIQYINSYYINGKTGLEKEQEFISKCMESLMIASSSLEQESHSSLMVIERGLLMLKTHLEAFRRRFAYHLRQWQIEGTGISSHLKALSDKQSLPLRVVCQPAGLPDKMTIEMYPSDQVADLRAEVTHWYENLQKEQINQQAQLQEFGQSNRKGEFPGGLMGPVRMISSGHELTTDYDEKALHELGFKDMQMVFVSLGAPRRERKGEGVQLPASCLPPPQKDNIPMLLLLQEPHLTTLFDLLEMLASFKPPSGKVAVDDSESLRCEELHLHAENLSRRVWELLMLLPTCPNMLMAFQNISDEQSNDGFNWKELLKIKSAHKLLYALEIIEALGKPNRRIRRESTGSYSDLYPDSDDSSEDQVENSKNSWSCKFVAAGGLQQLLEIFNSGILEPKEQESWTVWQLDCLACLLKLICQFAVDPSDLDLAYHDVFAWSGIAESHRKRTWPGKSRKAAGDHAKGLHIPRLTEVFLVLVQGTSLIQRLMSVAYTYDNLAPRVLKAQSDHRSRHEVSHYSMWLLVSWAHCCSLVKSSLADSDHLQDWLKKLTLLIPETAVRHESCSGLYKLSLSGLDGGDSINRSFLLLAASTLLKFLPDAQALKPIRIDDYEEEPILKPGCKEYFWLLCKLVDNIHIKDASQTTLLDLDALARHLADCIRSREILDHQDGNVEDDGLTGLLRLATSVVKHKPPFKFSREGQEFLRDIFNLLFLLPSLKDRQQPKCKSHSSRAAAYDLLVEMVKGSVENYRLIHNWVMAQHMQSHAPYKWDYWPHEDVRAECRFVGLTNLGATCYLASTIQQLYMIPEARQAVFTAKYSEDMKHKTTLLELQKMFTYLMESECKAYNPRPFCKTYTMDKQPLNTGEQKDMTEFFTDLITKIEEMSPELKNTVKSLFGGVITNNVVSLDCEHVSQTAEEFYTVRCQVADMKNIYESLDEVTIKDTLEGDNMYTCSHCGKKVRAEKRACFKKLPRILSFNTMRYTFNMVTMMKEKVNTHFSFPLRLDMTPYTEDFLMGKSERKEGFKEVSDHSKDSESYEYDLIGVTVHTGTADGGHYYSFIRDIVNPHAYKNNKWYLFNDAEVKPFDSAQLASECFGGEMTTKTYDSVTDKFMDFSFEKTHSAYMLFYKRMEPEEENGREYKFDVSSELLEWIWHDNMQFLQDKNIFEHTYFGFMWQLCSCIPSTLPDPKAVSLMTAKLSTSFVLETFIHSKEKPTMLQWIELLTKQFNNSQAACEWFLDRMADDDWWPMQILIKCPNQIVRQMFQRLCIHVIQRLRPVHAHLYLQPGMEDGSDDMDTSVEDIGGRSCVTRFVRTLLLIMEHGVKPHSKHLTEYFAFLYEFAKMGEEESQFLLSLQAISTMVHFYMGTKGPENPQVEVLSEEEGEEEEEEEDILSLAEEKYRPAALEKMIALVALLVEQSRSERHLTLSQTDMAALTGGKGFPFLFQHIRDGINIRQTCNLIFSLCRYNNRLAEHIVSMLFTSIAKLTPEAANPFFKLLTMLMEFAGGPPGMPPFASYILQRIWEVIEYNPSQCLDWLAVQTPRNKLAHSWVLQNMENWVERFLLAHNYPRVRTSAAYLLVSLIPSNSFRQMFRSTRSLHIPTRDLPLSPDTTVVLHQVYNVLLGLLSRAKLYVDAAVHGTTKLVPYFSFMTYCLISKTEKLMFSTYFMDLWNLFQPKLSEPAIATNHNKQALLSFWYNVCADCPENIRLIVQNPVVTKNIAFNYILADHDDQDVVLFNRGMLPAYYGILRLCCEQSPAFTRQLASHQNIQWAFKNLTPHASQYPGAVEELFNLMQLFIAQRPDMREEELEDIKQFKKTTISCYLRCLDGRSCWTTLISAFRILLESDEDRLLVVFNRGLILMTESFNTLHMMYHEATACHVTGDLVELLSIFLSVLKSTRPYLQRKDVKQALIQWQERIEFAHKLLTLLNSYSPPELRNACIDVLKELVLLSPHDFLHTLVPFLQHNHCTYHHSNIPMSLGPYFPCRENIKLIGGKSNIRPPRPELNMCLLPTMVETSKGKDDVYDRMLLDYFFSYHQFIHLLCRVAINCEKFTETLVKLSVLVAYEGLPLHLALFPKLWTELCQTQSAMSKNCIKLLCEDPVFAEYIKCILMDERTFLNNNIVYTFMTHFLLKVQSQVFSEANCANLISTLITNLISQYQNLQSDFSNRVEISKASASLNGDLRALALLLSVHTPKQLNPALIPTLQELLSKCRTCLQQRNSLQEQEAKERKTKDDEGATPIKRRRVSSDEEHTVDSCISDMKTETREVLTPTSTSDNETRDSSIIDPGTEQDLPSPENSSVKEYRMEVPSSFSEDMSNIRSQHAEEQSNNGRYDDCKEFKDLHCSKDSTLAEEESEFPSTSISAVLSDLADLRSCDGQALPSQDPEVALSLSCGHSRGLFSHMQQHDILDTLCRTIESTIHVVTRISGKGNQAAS

O=C(CCl)N1CCN(C(=O)Nc2ccccc2)CC1
inactive: USP34 -0.102 | USP36 -0.282 | USP38 0.184 | USP39 -0.0496 | USP4 0.0949
